Screening data: PubChem BioAssay, National Center for Advancing Translational Sciences (NCATS)
Pf growth 96h: P. falciparum growth inhibition at 96 hour, primary screen for plastid delayed-death inhibitors. P. falciparum luciferase reporter growth, 96 h. Potency, µM (series often up to 28.7 µM), actives largely listed as inhibitors. hit rate 6.9% among 320,000. AID 504834
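Delayed-death screen, second-generation endpoint: infected erythrocytes, 2% hematocrit, 0.05% parasitemia final; 96 hours at 37 C, 5% CO2; luciferase detection reagent; luminescence decrease equals reduced growth.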
HCMV inh: human cytomegalovirus inhibition | HFF cells, HCMV-luciferase reporter, 72 h; hits give low values | activity change, negative = inhibition, % at 57.5 µM | hit rate 4.5% among 410,000; in the data active = activity change below about -60%; inconclusive = no clear call, values can overlap the other calls; inactive = above about -39%
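HFF cells seeded 16 h at 37C, treated with compounds, infected with luciferase-reporter HCMV at MOI 1 PFU/cell; luciferase read at 72 h post infection, normalized to buffer-only and Salinomycin controls.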
CHX counter: counter-screen for Shiga toxin inhibitors: cycloheximide protein synthesis inhibition | cell reporter, cycloheximide protein synthesis inhibition counterscreen | max response, % | hit rate 12% among 300,000; in the data active = max response mostly above about 13%, no sharp cut-off; inactive = mostly below about 14%; also: read at 38.3 µM for the half of the compounds with a filed dose
Shiga toxin inh: blocks Shiga toxin action in Vero cells; Vero cells, Shiga toxin protein synthesis inhibition reporter; inhibition, % at 38.7 µM; hit rate 9.2% among 290,000; AID 2315; in the data active = inhibition mostly above about 28%, no sharp cut-off; inactive = mostly below about 43%
HCV inhibitor: blocks hepatitis C virus. hit rate 3.4% among 340,000. Potency, µM (doses to about 41.8 µM), usual class: inhibitors. Huh7.5.1 HCVcc-Cre infection, luciferase reporter, 44 h
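Antiviral activity was scored by luciferase reporter output from cells infected with HCVcc-Cre (~0.5 moi) in presence of compound, 44 h infection period, cells seeded 1,000/well 4 h prior.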
Pf growth 48h: inhibits P. falciparum growth in the first generation, 48 h; P. falciparum luciferase growth in erythrocytes, 48 h; AID 504832; hit rate 5.9% among 310,000; Potency, µM (titrated, usually from 28.7 µM), hits mostly inhibitors
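First compound was added to culture medium, then infected red cells at 0.1% parasitemia and 2% hematocrit (final). After incubation at 37 C under 5% CO2, luciferase detection reagent was dispensed and light output recorded.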
Numbers stand for hits; 0 = inactive; ? = inconclusive; - = no result given; [ ] = dose if it differs, or a comment. Compounds with a hit are over-represented: about 21% of the library has one in this group of screens. Unless noted, calls follow the shape of the dose curve; as a rule, active = well fitted inhibition curve with a large enough effect; inconclusive = small, poorly fitted or top-dose-only effect, or another doubt; inactive = no such curve, though single readings can be large or run the other way.

SMILES | Pf growth 96h | HCMV inh | CHX counter | Shiga toxin inh | HCV inhibitor | Pf growth 48h
CCOC(=O)NC(=O)CN1C(=O)NC(C)(c2ccccc2)C1=O (centres undefined) | 1.9µM | 0 | 0 | 0 | 0 | 0
CN1CCN(c2ccc(Cl)cc2NC(=O)c2nn(-c3ccccc3)c(=O)c3ccccc23)CC1 | 15µM | 0 | 0 | 0 | ? | 0
CCn1nnc2c(=O)oc3ccccc3c21 | 4.1µM | 0 | 0 | 0 | 0 | 0
COc1ccc(C(=S)N2CCCCC2)cc1Br | 0 | 0 | 0 | 0 | 0 | 0
CC(C)S(=O)(=O)N1CCN(c2ccnc3cc(Cl)ccc23)CC1 | 9.3µM | ? | 0 | 0 | 0 | 5.2µM
Clc1ccc(NCc2cccnc2)cc1 | 0 | ? | 0 | 0 | 0 | -
CCN(Cc1ccncc1)Cc1c(O)ccc2cc(Br)ccc12 | 6.57µM | 0 | 0 | 0 | 0 | 5.86µM
O=C1c2ccccc2C(c2nnnn2-c2ccc3c(c2)OCCO3)N1Cc1ccc(F)cc1 (centres undefined) | - | 0 | - | - | - | -
CCOc1ccc(N/C(SCc2cccc([N+](=O)[O-])c2)=C(/C#N)C(N)=O)cc1 | 0 | ? | 0 | 0 | 0 | ?
CC(C)(C)CN1CCN(CCCc2ccccc2)C(CCO)C1 (centres undefined) | ? | 0 | 0 | - | 0 | ?
COc1ccc(-c2nc(C=O)cs2)cc1 | 0 | 0 | 13.2 | 39.2 | 0 | 0
CCn1c(C)nc2cc(C(=O)N/N=C/c3ccc(OC)cc3)ccc21 | ? | 0 | 0 | 0 | 0 | 0
C=C1C(=O)O[C@H]2C1CC[C@@](C)(O)C13C=CC(C)(C21)C1(C3)C(=O)O[C@@H]2C3C(C)=CCC3[C@](C)(O)C[C@H](OC(C)=O)C21 (some centres undefined) | ? | -90.3 | 12.2 | 33.9 | 0 | 0
CC(C)NC(=S)N/N=C/c1cccnc1 | ? | 0 | 0 | 0 | 0 | 0
C[C@@H]1C[C@H]2[C@@H]3CCC4=CC(=O)C=C[C@]4(C)[C@@]3(F)[C@@H](O)C[C@]2(C)[C@H]1C(=O)CO | 9.3µM | 0 | 0 | 0 | 0[8.37 µM] | ?
O=C(Nc1cc(Cl)cc(Cl)c1)c1ccc(F)c(S(=O)(=O)NC2CCCC2)c1 | - | 0 | - | - | - | -
O=c1c2ccccc2nc(SCc2nc3ccccc3s2)n1CCCO | 0 | 0 | 46 | 137 | ? | 0
CCCCc1c(C)nc2ccc(Br)cc2c1SCCC#N | ? | - | 0 | 0 | ? | ?
CCCn1c(COc2cccc(C)c2)nc2ccccc21 | - | 0 | - | - | - | -
CCC(=O)N1CCc2cc(OC)c(OC)cc2C1COc1ccc(F)cc1 (centres undefined) | 0 | 0 | 0 | 0 | 0 | 0
COc1ccc(C(=O)NC(=S)Nc2ccc3c(c2)Cc2ccccc2-3)cc1 | - | 0 | 0 | 0 | 0 | 0
O=C(Nc1cccc(Cl)c1)c1cc(S(=O)(=O)NCCc2ccc(Cl)cc2)ccc1F | ? | ? | 0 | 0 | ? | 0
CCCCc1cc(=O)oc2cc(C)cc(OCC(=O)NCc3ccccn3)c12 | 2.6µM | 0 | 0 | 0 | ? | 2.9µM
COc1ccc(/C(C)=N/NC(=O)c2ccccc2N)cc1 | 3.7µM | 0 | 34 | 78 | 0 | ?
COc1ccc(-n2nc(C(=O)N(C)c3cccc(C(F)(F)F)c3)c3c4ccccc4n(C)c3c2=O)cc1 | - | 0 | - | - | - | -
SMILES | Pf growth 96h | HCMV inh | CHX counter | Shiga toxin inh | HCV inhibitor | Pf growth 48h
O=C(NCC1CCCO1)c1cccc(Oc2ccc([N+](=O)[O-])cc2)c1 (centres undefined) | ? | -88 | 24 | 50 | ? | 0
Cc1cc2nc(-c3ccc(F)cc3)c(CC3CCCCC3)n2c(C)c1Br | - | 0 | - | - | - | -
O=C(OCC(=O)N1CCC(c2ccccc2)=N1)c1ccc(Cl)s1 | - | 0 | - | - | 0 | -
O=c1[nH]c(O)c(N=Nc2ccc([N+](=O)[O-])cc2)c(=O)[nH]1 | 0 | 0 | 0 | 0 | 0 | ?
Cc1ccc(-c2cc(C(=O)N3CCN(c4ccc(F)cc4)CC3)c3ccccc3n2)o1 | ? | 0 | 28.8 | 0 | ? | 0
COC(=O)C1CC(c2ccccc2)N(c2ccccc2)O1 (centres undefined) | - | 0 | - | - | - | -
O=C(Cn1ncc2c(=O)oc3ccccc3c21)N1CCc2ccccc2C1 | 0 | 0 | 0 | 0 | 0 | 0
NC(=O)Nc1sc(-c2ccc(F)cc2)cc1C(N)=O | - | - | 17 | 0 | - | -
O=C(Cn1ccc2ccccc2c1=O)NCCC(=O)Nc1ccc2c(c1)OCCO2 | - | 0 | 23 | 0 | 0 | 0
CCOC(=O)c1c(C)oc2ccc(O)c(CN3CCCCC3)c12 | 0 | 0 | 0 | 0 | 0 | 11.7µM
Cc1ccccc1N1CCN(C(=O)c2ccc(Oc3ccc(C(F)(F)F)cn3)cc2)CC1 | 13µM | 0 | 0 | 0 | ? | 9.3µM
CCC(=O)N1CCc2cc(OC)c(OC)cc2C1COc1ccccc1OC (centres undefined) | 0 | 0 | 0 | 0 | 0 | ?
COc1cc(NC(=O)c2ccccc2)ccc1NC(=O)c1cc2ccccc2o1 | 0 | 0 | 0 | 0 | ? | -
COc1ccc(OC)c(NC(=O)CCN2CCN(Cc3ccccc3)CC2)c1 | 0 | 0 | 0 | 0 | ? | 13.1µM
CCN(C(=O)COC(=O)CSc1ccccc1)c1c(N)n(Cc2ccccc2)c(=O)[nH]c1=O | 0 | 0 | - | - | 0 | 0
CN(Cc1ccc(OC(F)F)cc1)C(=O)c1ccccc1Sc1ccccc1C#N | - | -69 | - | - | ? | -
Cc1ccc(C)c(NC(=O)Nc2nnc(N(CC(C)C)CC(C)C)s2)c1 | - | 0 | - | - | - | -
COC(=O)C(Cc1ccc(O)cc1)NC(=O)c1ccc2c(c1)OCCO2 (centres undefined) | 0 | 0 | 0 | 0 | 0 | 0
CC(=O)c1ccc(NC(=O)c2ccc3snnc3c2)cc1 | 0 | 0 | 50 | 65 | 0 | 0
N#Cc1ccc(Nc2nc(-c3ccc(O)cc3O)cs2)cc1C(F)(F)F | ? | - | - | - | 11µM | ?
N#Cc1ccccc1NC(=O)CSc1nc(-c2ccccc2)cc(C(F)(F)F)c1C#N | - | 0 | - | - | - | -
Cc1nn2c(NCc3ccccn3)cc(C(C)C)nc2c1-c1ccccc1 | 1.65µM | -97.7 | 0 | 0 | 3.98µM | 1.65µM
Cn1c(N)c(N=O)c(=O)n(C)c1=S | - | 0 | - | - | 0 | -
C=CCN1N=C(/C=C/c2ccccc2)CCC1=O | 0 | 0 | 20.2 | 0 | 0 | 0
COc1cc(C(=O)N/N=C/c2cn(Cc3ccccc3)c3ccccc23)ccc1O | 0 | 0 | 0 | 0 | 0 | 0
SMILES | Pf growth 96h | HCMV inh | CHX counter | Shiga toxin inh | HCV inhibitor | Pf growth 48h
COc1cccc(C(=O)NCCc2csc(-c3ccc(Cl)cc3)n2)c1 | - | 0 | - | - | - | -
O=C(CSc1nc(-c2ccc(Cl)cc2)cs1)Nc1cccc([N+](=O)[O-])c1 | ? | 0 | 38.1 | 53.5 | 12.6µM | 0
CCOP(=O)(OCC)C(Nc1cccc(C(F)(F)F)c1)c1ccc(F)cc1 (centres undefined) | ? | 0 | 0 | 0 | 0 | ?
CCCNC(=O)c1cnc2sc(N3CCCCCC3)nn2c1=O | - | 0 | - | - | - | -
Cc1ccccc1-n1c(/C=C/c2c(C)n(C)c3ccccc23)nc2ccccc2c1=O | - | 0 | - | - | - | -
COc1ccc(-c2nnc(SCC(=O)c3ccc[nH]3)n2-c2ccccc2)cc1 | ? | 0 | 34 | 82 | 0 | 0
COC(CNC(=O)c1cccnc1)OC | 0 | -61.7 | 0 | 0 | 0 | 0
